Data on 54 compounds can be found in PubChem BioAssay AID1259309 (ICCB-Longwood Screening Facility, Harvard Medical School, 2017).

“And” between values parts separate entries of the source, which are not always exact repeats. Equal values may be shown once. Among all 330,000 compounds or so, about 1,800 (0.55%) were called active. For the sample, actives were picked, then their nearest neighbours and some compounds at random. Unmarked numbers belong to inactive results. Rule as the data show it: active = growth inhibition above about 68%; inactive = the rest.

The test can be described thus: growth inhibition of ugtP-null S. aureus, primary screen, RN4220 ugtP deletion, OD600 (AID 1259309).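 Also: plate controls were untreated wells for no effect and antibiotic for full effect.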 The settings on record: 16 h, hits give high values.
Consider `Cc1ccc(OCC(=O)NCCCNC(=O)c2ccco2)cc1C`, for which the growth inhibition is -2.8%.
The result for `COc1ccc2c(C)cc3nnnn3c2c1` reads 3.97%.
The result for `Cc1cc(C)n(C(=O)C(C#N)=NNc2cc(Cl)cc(Cl)c2)n1` reads 99.7% (active); that for `Cc1ccc(C(=O)/C=C/c2c(C)nn(-c3ccccc3)c2Cl)cc1`, -4.9%; that for `O=S(=O)(N=C(c1ccccc1Cl)N1CCOCC1)c1ccccc1`, -1.9%.
The result for `O=C(COC(=O)c1ccc(F)cc1)NCC1COc2ccccc2O1` (centres undefined) reads -4.48%.
With `CC(C)(C)Cc1nnc(NC(=O)c2cc(-c3ccccc3)nc3ccccc23)s1`, the growth inhibition is -17.6%.
The result for `CSCc1cc(N2CCOCC2)nc(SCc2ccc(Cl)cc2Cl)n1` reads 93.1% (active); that for `O=C1C=C(c2cccc(CO)c2)CC(c2ccc(Cl)cc2)C1` (centres undefined), 7.76%.
To `NC(=O)C(=Cc1ccccc1)NC(=O)C=Cc1ccccc1` belongs -1.58%.
To `Oc1ccc(CC2CNC(=S)N2CCc2cc(C(F)(F)F)cc(C(F)(F)F)c2)cc1` (centres undefined) belongs 10.9% and 22.1%.
On to `COc1ccc(OC)c(C(C)NC(=S)Nc2ccc(S(=O)(=O)Nc3ncccn3)cc2)c1` (centres undefined), for which the growth inhibition is 6.82%.
The result for `Oc1ccc(C=NNc2cccc3cccnc23)c(O)c1` reads 3.39%; that for `COc1cc(NC(=O)c2ccccc2NS(=O)(=O)c2ccc(Cl)s2)cc(OC)c1`, 88% (active); that for `O=[N+]([O-])c1cc(C=NNC(=Nc2ccccn2)c2ccccn2)ccc1O`, 66.8%.
For `CSCc1cc(N(C)C)nc(SCc2ccc(Cl)cc2Cl)n1`, the growth inhibition was 63.4%.
Consider `NCCCCC(C(=O)N1CCNCC1)n1cc(CCC(=O)O)nn1` (centres undefined), for which the growth inhibition was 3.28%.
To `O=[N+]([O-])c1c(NCCO)cc(Sc2nc3ccccc3s2)c2nonc12` belongs 99.9% (active).
For the compound `Cc1c(CCOC(=O)c2cc([N+](=O)[O-])ccc2Cl)sc[n+]1CCCCS(=O)(=O)[O-]`, the growth inhibition was -10.2%.
To `O=C(O)C1=CC(c2ccc3c(c2)OCO3)CC(OCc2ccc(CO)cc2)O1` (centres undefined) belongs -2.53% and -0.0237%.
For the compound `CC(C)C(=NNc1ccccc1[N+](=O)[O-])c1ccccc1`, the growth inhibition was 42.3%.
The result for `COc1ccc(NC(=O)/C(Cl)=C(/Cl)S(=O)Cc2ccc(C)cc2)cn1` (centres undefined) reads 99.4% (active); that for `CN1CCN(N=Cc2ccc(-c3ccc([N+](=O)[O-])cc3Cl)o2)CC1`, 3.66%.
The result for `COc1cc(C=Nn2c(C)nc3ccccc3c2=O)ccc1O` reads 2.48%.
To `CCC(=NOC(=O)c1cccc(C)c1)C(=O)c1cccs1` belongs -0.652%.
On to `CCc1ccc(C=Nn2c(C)cc(C)c(C#N)c2=O)cc1`, for which the growth inhibition was 11.9%.
To `O=c1ccnc(Nc2ccc(Cl)cc2)[nH]1` belongs -0.107%; to `COC(=O)c1ccc(C23CC4(C2)C(CN(Cc2cccnc2)C4c2ccccc2)C3c2ccc(Cl)nc2)cc1` (centres undefined), 8.61%.
To `CC(C)CCn1c(=O)c(C(=O)NN=Cc2cccc(F)c2)c(O)c2ccccc21` belongs 99% (active).
With `O=C1C2N=NN(CC(=O)N3N=C(c4cccc5ccccc45)CC3c3ccccc3)C2C(=O)N1c1ccccc1` (centres undefined), the growth inhibition is -9.34%.
The result for `CCOc1cc(C=NNC(=O)C(O)(c2ccccc2)c2ccccc2)ccc1OC(=O)c1ccco1` reads 0.814%.
The result for `O=C(CSc1nc2ccccc2c(=O)n1-c1ccc(F)cc1)NC1CC1` reads 2.6%.
To `N#Cc1nc(-c2ccc(OCc3ccccc3)cc2)oc1NCCCN1CCOCC1` belongs 85.2% (active).
As for `Cc1ccc(S(=O)(=O)N=Cc2ccco2)cc1`, the growth inhibition is 4.28%.
Turning to `Cc1cccc(NC(=O)CSC(N)=O)c1C`, the growth inhibition was 8.69%.
The result for `CN1CCN(c2nc(Nc3ccc(O)cc3)nc3ccccc23)CC1` reads -7.09%.
For the compound `Brc1ccccc1C1Nc2cccc3cccc(c23)N1`, the growth inhibition is -4.74%.
Take `COc1ccc(Cl)cc1NC(=O)CN(C)C(=O)CNC(=O)C12CC3CC(CC(C3)C1)C2`: the growth inhibition was -1.84%.
To `Cc1cc(C(=O)CCl)c(C)n1CC1COc2ccccc2O1` (centres undefined) belongs 90.8% (active); to `CCOc1ccc(C=NNc2cc(N3CCOCC3)nc(C)n2)c(O)c1`, 1.85%.
To `COC(=O)c1ccccc1-c1ccc(C=NNc2nc(N3CCCC3)nc(N3CCCC3)n2)o1` belongs -8.43%; to `Cc1c(N2C(=O)CSC2=NN=Cc2ccccc2O)c(=O)n(-c2ccccc2)n1C`, 7.58%.
Take `O=C(Nc1nnc(-c2ccccc2)o1)c1cc(-c2cccs2)nc2ccccc12`: the growth inhibition is 96.3% (active).
For `C#CCOCCOCCOCCNc1nc(N2CCN(C(=O)C(CCCCN)n3cc(C(N)CC(C)C)nn3)CC2)nc(N2CCN(C(=O)C(CCCCN)n3cc(C(N)CC(C)C)nn3)CC2)n1` (centres undefined), the growth inhibition is 0.321%.
To `N#CC1=C(SCc2ccccc2)NC(=O)C(C#N)C12CCCC2` (centres undefined) belongs -2.16%; to `CCCn1c(=O)c(C(=O)NN=Cc2ccc(F)cc2)c(O)c2ccccc21`, 101% (active).
The result for `CCCn1c(=O)c(C(=O)Nc2cc(C)ccn2)c(O)c2ccccc21` reads 11.7%; that for `S=C(NCCN1CCOCC1)NN=Cc1ccccc1`, -0.962%; that for `Cc1nnsc1C(=O)NN=Cc1ccccc1Cl`, 0.586%.
To `Clc1ccc(Nc2ccc3ccccc3n2)cc1` belongs -34.6%; to `COc1ccc(C(C)=NNC(=O)c2cccc(S(=O)(=O)N3CCCC3)c2)c(O)c1`, 4.49%.
For `COc1ccc(-c2csc3ncnc(N4CCN(S(=O)(=O)c5cccc(F)c5)CC4)c23)cc1`, the growth inhibition is -16.7%.
The result for `CC(C)C(=O)NC(=S)Nc1ccccc1F` reads 14.2%; that for `COc1cccc(C=NNc2ncnc(N)c2[N+](=O)[O-])c1OC`, -0.174%.
